# Measured values as given in PubChem BioAssay (NCI).
# Compounds without any hit were thinned out: in the full panel of roughly 79,000, 15% have a hit. A number with no mark means an inactive call. Calls of active or inactive are those of the source. Rule as the data show it: active = growth inhibition above about 70%; inactive = the rest.
# How the values were obtained:
# [1] = NCI Yeast Anticancer Drug Screen. Data for the rad52 strain (AID 147);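 also: 0% = growth of vehicle-treated control cultures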; settings: S. cerevisiae rad52 mutant growth inhibition, hits give high values
# Procedure, shortened: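 DNA repair-defective yeast; compound exposure; growth scored against vehicle controls.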
# [2] = NCI Yeast Anticancer Drug Screen. Data for the wt1 strain (AID 149);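 also: 0% = growth of vehicle-treated wt1 cultures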; settings: S. cerevisiae wt1 strain (SPY 50644) growth inhibition, hits give high values
# Procedure, shortened: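 Vehicle-normalised growth inhibition; strain wt1; compound exposure.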
# [3] = NCI Yeast Anticancer Drug Screen. Data for the rad50EPP+ strain (AID 151);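 also: 0% = growth of vehicle-treated control cultures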; settings: S. cerevisiae rad50 mutant strain, hits give high values
# Procedure, shortened: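 rad50EPP+ yeast treated with test compounds. Readout: growth vs vehicle control.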
# [4] = NCI Yeast Anticancer Drug Screen. Data for the mgt1 strain (AID 153); settings: S. cerevisiae mgt1 mutant growth inhibition, hits give high values
# Procedure, shortened: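 Growth inhibition relative to vehicle controls was scored for the mgt1 yeast strain after compound exposure.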
# [5] = NCI Yeast Anticancer Drug Screen. Data for the rad50 strain (AID 155);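 also: 0% = growth of vehicle-only cultures of the same strain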; settings: S. cerevisiae rad50 strain growth inhibition, hits give high values
# Procedure, shortened: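 A DNA repair-deficient yeast mutant serves as the test organism; compound-induced growth inhibition is calculated against vehicle-treated cells.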
# [6] = NCI Yeast Anticancer Drug Screen. Data for the mec2-1 strain (AID 157); settings: S. cerevisiae mec2-1 strain, hits give high values
# Procedure, shortened: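 Growth inhibition is read against vehicle-treated controls after compound exposure of the mec2-1 yeast strain, which is defective in DNA damage repair or cell cycle control.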
# [7] = NCI Yeast Anticancer Drug Screen. Data for the rad14 strain (AID 159);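 also: 0% = growth of vehicle-treated control cultures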; settings: S. cerevisiae rad14 strain growth inhibition, hits give high values
# Procedure, shortened: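 Vehicle-treated cultures served as the baseline for growth inhibition of a DNA repair-mutant yeast strain exposed to each compound.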
# [8] = NCI Yeast Anticancer Drug Screen. Data for the sgs1 mgt1 strain (AID 161);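 also: 0% = growth of cultures given vehicle only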; settings: S. cerevisiae sgs1 mgt1 strain, hits give high values
# Procedure, shortened: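 Compounds are added to genetically altered yeast, and growth is compared with cultures given vehicle alone to give percent inhibition.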
# [9] = NCI Yeast Anticancer Drug Screen. Data for the CLN2oe strain (AID 163);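 also: 0% = growth of vehicle-only control cultures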; settings: S. cerevisiae CLN2oe strain, hits give high values
# Procedure, shortened: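 Compound-treated yeast; growth vs vehicle ctrl = % inhibition. Genetically altered strain (cell-cycle control).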
# [10] = NCI Yeast Anticancer Drug Screen. Data for the bub3 strain (AID 167); settings: S. cerevisiae bub3 mutant strain, hits give high values
# Procedure, shortened: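 Inhibition values come from growth of compound-treated mutant yeast normalised to vehicle-treated controls.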
# [11] = NCI Yeast Anticancer Drug Screen. Data for the wt2 strain (AID 169);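 also: 0% = growth of vehicle-treated yeast cultures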; settings: S. cerevisiae wt2 strain growth inhibition, hits give high values
# Procedure, shortened: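 Compound exposure of yeast; growth compared with vehicle controls; inhibition reported.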
# [12] = NCI Yeast Anticancer Drug Screen. Data for the mlh1 strain (AID 171);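 also: 0% = growth of vehicle-treated control cultures of the same strain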; settings: S. cerevisiae mlh1 strain growth inhibition, hits give high values
# Procedure, shortened: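 Compounds are applied to a genetically altered yeast strain, and its growth is compared with that of vehicle-treated cultures to give percent inhibition.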
# [13] = NCI Yeast Anticancer Drug Screen. Data for the sgs1 strain (AID 173);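 also: 0% = growth of vehicle-only control cultures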; settings: S. cerevisiae sgs1 mutant, hits give high values
# Procedure, shortened: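 Compounds applied to genetically altered yeast; growth compared with vehicle-treated cultures to give % inhibition.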
# [14] = NCI Yeast Anticancer Drug Screen. Data for the mlh1 rad18 strain (AID 175); settings: S. cerevisiae mlh1 rad18 strain growth inhibition, hits give high values
# Procedure, shortened: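 Cells of a genetically altered yeast strain, deficient in DNA damage repair, were treated with compound. Their growth was then compared with that of vehicle-treated cultures to give inhibition.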
# [15] = NCI Yeast Anticancer Drug Screen. Data for the rad18 strain (AID 177); settings: S. cerevisiae rad18 mutant growth inhibition, hits give high values
# Procedure, shortened: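 Compounds are applied to a repair-deficient yeast strain, and growth is compared with that of vehicle-treated cultures to give percent inhibition.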
# [16] = at 5.0 µM (retest, dose inferred, filed as 0.5)
# [17] = at 50.0 µM (retest, dose inferred, filed as 5.0)
structure (smiles),measurement,setting,value
O=C1/C(=C/c2ccccc2)CCCC1CN1CCCCC1 (stereo not given),growth inhibition,[1]; at 1.2 µM,13%
same,growth inhibition,[1]; at 3.7 µM,35%
same,growth inhibition,[1]; at 11.0 µM,56%
same,growth inhibition,[1]; at 33.0 µM,72% (active)
same,growth inhibition,[1]; at 100.0 µM,78% (active)
same,growth inhibition,[2]; at 1.2 µM,10%
same,growth inhibition,[2]; at 3.7 µM,19%
same,growth inhibition,[2]; at 11.0 µM,28%
same,growth inhibition,[2]; at 33.0 µM,31%
same,growth inhibition,[2]; at 100.0 µM,34%
same,growth inhibition,[3]; at 1.2 µM,-2%
same,growth inhibition,[3]; at 3.7 µM,-1%
same,growth inhibition,[3]; at 11.0 µM,15%
same,growth inhibition,[3]; at 33.0 µM,46%
same,growth inhibition,[3]; at 100.0 µM,51%
same,growth inhibition,[4]; at 1.2 µM,16%
same,growth inhibition,[4]; at 3.7 µM,44%
same,growth inhibition,[4]; at 11.0 µM,59%
same,growth inhibition,[4]; at 33.0 µM,85% (active)
same,growth inhibition,[4]; at 100.0 µM,96% (active)
same,growth inhibition,[5]; at 1.2 µM,13%
same,growth inhibition,[5]; at 3.7 µM,26%
same,growth inhibition,[5]; [16],29%
same,growth inhibition,[5]; at 11.0 µM,39%
same,growth inhibition,[5]; at 33.0 µM,61%
same,growth inhibition,[5]; [17],79% (active)
same,growth inhibition,[5]; at 50.0 µM,72.3% (active)
same,growth inhibition,[5]; at 100.0 µM,68%
same,growth inhibition,[6]; at 1.2 µM,16%
same,growth inhibition,[6]; at 3.7 µM,22%
same,growth inhibition,[6]; [16],32%
same,growth inhibition,[6]; at 11.0 µM,34%
same,growth inhibition,[6]; at 33.0 µM,48%
same,growth inhibition,[6]; [17],74% (active)
same,growth inhibition,[6]; at 50.0 µM,75.2% (active)
same,growth inhibition,[6]; at 100.0 µM,57%
same,growth inhibition,[7]; at 1.2 µM,48%
same,growth inhibition,[7]; at 3.7 µM,70% (active)
same,growth inhibition,[7]; at 11.0 µM,92% (active)
same,growth inhibition,[7]; at 33.0 µM,98% (active)
same,growth inhibition,[7]; at 100.0 µM,98% (active)
same,growth inhibition,[8]; [16],40%
same,growth inhibition,[8]; [17],80% (active)
same,growth inhibition,[8]; at 50.0 µM,85.7% (active)
same,growth inhibition,[9]; at 1.2 µM,40%
same,growth inhibition,[9]; at 3.7 µM,59%
same,growth inhibition,[9]; at 11.0 µM,67%
same,growth inhibition,[9]; at 33.0 µM,80% (active)
same,growth inhibition,[9]; at 100.0 µM,83% (active)
same,growth inhibition,[10]; at 1.2 µM,30%
same,growth inhibition,[10]; at 3.7 µM,53%
same,growth inhibition,[10]; [16],12%
same,growth inhibition,[10]; at 11.0 µM,79% (active)
same,growth inhibition,[10]; at 33.0 µM,95% (active)
same,growth inhibition,[10]; [17],83% (active)
same,growth inhibition,[10]; at 50.0 µM,82.9% (active)
same,growth inhibition,[10]; at 100.0 µM,97% (active)
same,growth inhibition,[11]; at 1.2 µM,19%
same,growth inhibition,[11]; at 3.7 µM,31%
same,growth inhibition,[11]; at 11.0 µM,51%
same,growth inhibition,[11]; at 33.0 µM,79% (active)
same,growth inhibition,[11]; at 100.0 µM,87% (active)
same,growth inhibition,[12]; at 1.2 µM,4%
same,growth inhibition,[12]; at 3.7 µM,16%
same,growth inhibition,[12]; at 11.0 µM,26%
same,growth inhibition,[12]; at 33.0 µM,34%
same,growth inhibition,[12]; at 100.0 µM,38%
same,growth inhibition,[13]; at 1.2 µM,29%
same,growth inhibition,[13]; at 3.7 µM,42%
same,growth inhibition,[13]; at 11.0 µM,67%
same,growth inhibition,[13]; at 33.0 µM,86% (active)
same,growth inhibition,[13]; at 100.0 µM,91% (active)
same,growth inhibition,[14]; [16],43%
same,growth inhibition,[14]; [17],75% (active)
same,growth inhibition,[14]; at 50.0 µM,74.7% (active)
same,growth inhibition,[15]; at 1.2 µM,34%
same,growth inhibition,[15]; at 3.7 µM,59%
same,growth inhibition,[15]; at 11.0 µM,74% (active)
same,growth inhibition,[15]; at 33.0 µM,83% (active)
same,growth inhibition,[15]; at 100.0 µM,90% (active)
CCCC(O)C1CC(C(C)C)CCC1C (stereo not given),growth inhibition,[1]; at 1.2 µM,0%
same,growth inhibition,[1]; at 3.7 µM,1%
same,growth inhibition,[1]; at 11.0 µM,2%
same,growth inhibition,[1]; at 33.0 µM,7%
same,growth inhibition,[1]; at 100.0 µM,43%
same,growth inhibition,[2]; at 1.2 µM,-1%
same,growth inhibition,[2]; at 3.7 µM,0%
same,growth inhibition,[2]; at 11.0 µM,-1%
same,growth inhibition,[2]; at 33.0 µM,3%
same,growth inhibition,[2]; at 100.0 µM,75% (active)
same,growth inhibition,[3]; at 1.2 µM,-3%
same,growth inhibition,[3]; at 3.7 µM,-2%
same,growth inhibition,[3]; at 11.0 µM,7%
same,growth inhibition,[3]; at 33.0 µM,47%
same,growth inhibition,[3]; at 100.0 µM,98% (active)
same,growth inhibition,[4]; at 1.2 µM,-2%
same,growth inhibition,[4]; at 3.7 µM,0%
same,growth inhibition,[4]; at 11.0 µM,-1%
same,growth inhibition,[4]; at 33.0 µM,5%
same,growth inhibition,[4]; at 100.0 µM,96% (active)
same,growth inhibition,[5]; at 1.2 µM,0%
same,growth inhibition,[5]; at 3.7 µM,-46%
same,growth inhibition,[5]; [16],0%
same,growth inhibition,[5]; at 11.0 µM,25%
same,growth inhibition,[5]; at 33.0 µM,6%
same,growth inhibition,[5]; [17],5%
same,growth inhibition,[5]; at 50.0 µM,31.4%
same,growth inhibition,[5]; at 100.0 µM,64%
same,growth inhibition,[6]; at 1.2 µM,0%
same,growth inhibition,[6]; at 3.7 µM,3%
